Assay results from PubChem BioAssay.
Where “and” joins values, the source holds several entries; their conditions need not be identical. Equal entries are not always repeated. Calls of active or inactive are those of the source.

Key:
[1] = E. coli DRC41 culture turbidity changes, primary screen, E. coli filamentation inducer project, strain DRC41, OD650, 48 h (AID 1152);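 also: E. coli MC1000 strain DRC41 lacking acrAB efflux pump and sulA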; conditions: E. coli DRC41 (acrAB sulA), higher = more signal, called active from +8 up or from −8 down
[2] = small-molecule binders of probe aLefty1, primary screen, biochemical, small-molecule microarray, 635/667 nm fluorescence (AID 1153); conditions: higher = more signal;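 also: score merges spot fluorescence with signal-to-noise ratio from the scanned slide images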
[3] = PSAC antagonists in infected red cells, primary screen, cell-based, P. falciparum Indochina, OD700, 1 h (AID 1154); conditions: P. falciparum Indochina infected RBC osmotic lysis, higher = more signal, called active from +8 up or from −8 down
[4] = PSAC antagonists in infected red cells, primary screen, cell-based, P. falciparum Indochina, OD700, 2 h (AID 1155);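 also: lysis reports solute entry through the parasite surface anion channel PSAC; channel blockers reduce lysis of infected cells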; conditions: P. falciparum Indochina infected erythrocytes, osmotic lysis OD700; higher = more signal, called active from +8 up or from −8 down
[5] = osmotic lysis modulators in infected erythrocytes, primary screen, PSAC antagonist project, cell-based, P. falciparum Indochina, OD700, 3 h (AID 1156); conditions: higher = more signal, called active from +8 up or from −8 down
[6] = PSAC antagonists in infected red cells, primary screen, cell-based, P. falciparum Indochina, OD700, 18 h (AID 1157); conditions: P. falciparum Indochina infected erythrocytes, osmotic lysis OD700, 18 h; higher = more signal, called active from +8 up or from −8 down
[7] = modulators of S6 phosphorylation in cells, primary screen, cell-based, A549, cytoblot, luminescence, serum-stimulated (AID 1158); conditions: A549 phospho-S6 cytoblot, 5 h, higher = more signal;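 also: serum-stimulated A549 lung adenocarcinoma cells; signal is phosphorylated S6 detected by cytoblot immunostaining with HRP secondary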
[8] = target: NADPH oxidase 2 (Homo sapiens) (UniProt P04839); assay: NOX2-dependent H2O2 signal modulators, primary screen, NOX inhibitor project, cell-based, HEK293-NOX2, PMA-stimulated, Amplex Red fluorescence (AID 1159); conditions: 45 min, higher = more signal, called active from +8 up or from −8 down; also: test concentration not given here
[9] = target: NADPH oxidase 4 (Homo sapiens) (UniProt Q9NPH5); assay: NOX4-dependent H2O2 signal modulators, primary screen, NOX inhibitor project, cell-based, HEK293-NOX4, tetracycline-induced, Amplex Red fluorescence (AID 1160); conditions: 45 min, higher = more signal, called active from +8 up or from −8 down
[10] = target: NADPH oxidase 5 (Homo sapiens) (UniProt Q96PH1); assay: NOX5-dependent H2O2 signal modulators, primary screen, NOX inhibitor project, cell-based, HEK293-NOX5, Amplex Red fluorescence (AID 1161); conditions: HEK293-NOX5, ionomycin, 45 min, higher = more signal
[11] = A549 cell viability effects, profiling panel, calcein-AM fluorescence, 48 h, basal (AID 1162); conditions: higher = more signal; also: test concentration not given here
[12] = adipocyte viability effects, profiling panel, cell-based, 3T3-L1 adipocytes, calcein-AM fluorescence, 48 h, basal (AID 1163); conditions: 3T3-L1 adipocytes viability, higher = more signal; also: test concentration not given here
[13] = HepG2 cell viability effects, profiling panel, calcein-AM fluorescence, 48 h, basal (AID 1164); conditions: higher = more signal; also: test concentration not given here
[14] = MM1S cell viability effects, profiling panel, calcein-AM fluorescence, 48 h, basal (AID 1165); conditions: higher = more signal;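 also: viability of MM1S multiple myeloma cells under basal unstimulated conditions; test concentration not given here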
[15] = basal RPMI8226 viability, no added stimulus, profiling panel, cell-based, calcein-AM fluorescence, 48 h, PK04 Diversity Set (AID 1166); conditions: RPMI8226 myeloma viability, higher = more signal;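 also: cells grown under basal conditions without added stimulus; test concentration not given here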
[16] = basal HepG2 mitochondrial membrane potential changes, profiling panel, cell-based, JC-1 fluorescence, 24 h, 100 nL compound (AID 1167); conditions: higher = more signal; also: test concentration not given here
[17] = basal 3T3-L1 adipocyte mitochondrial potential changes, profiling panel, cell-based, JC-1 fluorescence, 3T3-L1 adipocytes, 24 h, 100 nL compound (AID 1168); conditions: JC-1 mitochondrial fluorescence, higher = more signal, called active from +8 up or from −8 down; also: test concentration not given here
[18] = basal RPMI8226 mitochondrial membrane potential changes, profiling panel, cell-based, JC-1 fluorescence, 24 h, 100 nL compound (AID 1169); conditions: RPMI8226 myeloma, JC-1 mitochondrial potential fluorescence, higher = more signal; also: test concentration not given here
[19] = basal MM1S mitochondrial membrane potential changes, profiling panel, cell-based, JC-1 fluorescence, 24 h, 100 nL compound (AID 1170); conditions: higher = more signal; also: test concentration not given here
[20] = A549 lung cancer cell viability effects, profiling panel, resazurin fluorescence, 24 h, PK04 Diversity Set (AID 1171); conditions: higher = more signal, called active from +8 up or from −8 down; also: test concentration not given here

Sequence of NADPH oxidase 4 (Homo sapiens) (Q9NPH5 whole entry, looked up): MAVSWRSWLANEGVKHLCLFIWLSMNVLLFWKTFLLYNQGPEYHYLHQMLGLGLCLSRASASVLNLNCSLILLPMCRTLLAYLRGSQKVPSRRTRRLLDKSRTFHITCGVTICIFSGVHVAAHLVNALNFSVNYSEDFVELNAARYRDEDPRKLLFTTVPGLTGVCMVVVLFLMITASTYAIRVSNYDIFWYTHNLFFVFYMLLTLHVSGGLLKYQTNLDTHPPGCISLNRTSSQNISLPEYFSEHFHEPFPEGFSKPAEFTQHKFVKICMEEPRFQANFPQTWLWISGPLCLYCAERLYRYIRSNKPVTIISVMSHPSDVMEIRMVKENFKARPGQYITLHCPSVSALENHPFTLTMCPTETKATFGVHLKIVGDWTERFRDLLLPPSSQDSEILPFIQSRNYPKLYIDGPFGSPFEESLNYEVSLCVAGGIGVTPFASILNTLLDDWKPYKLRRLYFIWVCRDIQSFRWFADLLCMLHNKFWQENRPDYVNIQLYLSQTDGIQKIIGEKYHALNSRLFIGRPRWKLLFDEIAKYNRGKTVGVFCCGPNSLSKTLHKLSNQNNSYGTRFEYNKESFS
Sequence of NADPH oxidase 2 (Homo sapiens) (P04839 whole entry, looked up): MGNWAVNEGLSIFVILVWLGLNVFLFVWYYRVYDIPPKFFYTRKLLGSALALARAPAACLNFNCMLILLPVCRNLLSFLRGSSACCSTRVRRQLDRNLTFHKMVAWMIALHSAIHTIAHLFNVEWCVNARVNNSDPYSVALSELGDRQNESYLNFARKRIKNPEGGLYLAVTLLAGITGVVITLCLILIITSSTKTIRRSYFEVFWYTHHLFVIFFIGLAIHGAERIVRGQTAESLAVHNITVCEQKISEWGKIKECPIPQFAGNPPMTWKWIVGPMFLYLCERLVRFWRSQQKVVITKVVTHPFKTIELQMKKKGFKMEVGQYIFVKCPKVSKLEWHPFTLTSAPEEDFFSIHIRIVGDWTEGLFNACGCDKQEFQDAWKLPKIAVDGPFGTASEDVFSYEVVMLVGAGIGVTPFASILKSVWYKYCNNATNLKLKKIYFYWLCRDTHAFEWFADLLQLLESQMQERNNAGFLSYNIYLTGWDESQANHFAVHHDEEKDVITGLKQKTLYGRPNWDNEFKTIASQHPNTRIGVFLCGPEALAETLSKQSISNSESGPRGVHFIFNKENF
Sequence of NADPH oxidase 5 (Homo sapiens) (Q96PH1 whole entry, looked up): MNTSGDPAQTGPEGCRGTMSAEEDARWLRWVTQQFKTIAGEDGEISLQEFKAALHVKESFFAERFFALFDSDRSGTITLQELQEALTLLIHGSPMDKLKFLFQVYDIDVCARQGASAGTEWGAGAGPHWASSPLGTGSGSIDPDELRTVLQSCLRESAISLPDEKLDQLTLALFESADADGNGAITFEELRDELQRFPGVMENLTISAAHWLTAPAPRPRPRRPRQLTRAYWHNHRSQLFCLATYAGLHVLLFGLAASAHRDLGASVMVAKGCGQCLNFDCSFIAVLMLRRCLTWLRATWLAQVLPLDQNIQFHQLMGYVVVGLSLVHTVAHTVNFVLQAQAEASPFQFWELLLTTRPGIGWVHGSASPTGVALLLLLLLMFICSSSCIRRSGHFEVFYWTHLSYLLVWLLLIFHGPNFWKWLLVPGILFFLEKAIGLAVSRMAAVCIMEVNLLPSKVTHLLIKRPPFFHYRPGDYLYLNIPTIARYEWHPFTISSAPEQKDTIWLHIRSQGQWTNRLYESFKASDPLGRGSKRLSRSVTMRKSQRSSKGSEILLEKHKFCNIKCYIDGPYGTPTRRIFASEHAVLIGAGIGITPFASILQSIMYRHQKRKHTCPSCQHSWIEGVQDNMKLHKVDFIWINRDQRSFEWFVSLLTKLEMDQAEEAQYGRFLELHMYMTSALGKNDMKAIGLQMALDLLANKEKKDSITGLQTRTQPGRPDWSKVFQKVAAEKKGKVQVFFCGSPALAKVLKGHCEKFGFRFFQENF

| Structure (SMILES) | z-score [1] | composite z-score [2] | z-score [3] | z-score [4] | z-score [5] | z-score [6] | z-score [7] | z-score [8] | z-score [9] | z-score [10] | z-score [11] | z-score [12] | z-score [13] | z-score [14] | z-score [15] | z-score [16] | z-score [17] | z-score [18] | z-score [19] | z-score [20] |
| --- | --- | --- | --- | --- | --- | --- | --- | --- | --- | --- | --- | --- | --- | --- | --- | --- | --- | --- | --- | --- |
| C=CCN(CCCCC)C(=O)C1N(CCCCCCO)C(=O)C2C(C(=O)O)C3C=CC21O3 (stereo not given) | -0.559 (inactive) and -0.794 (inactive) | -0.191 and 0.29 | 0.0275 (inactive) and 0.375 (inactive) | -0.76 (inactive) and 0.22 (inactive) | -0.627 (inactive) and -0.419 (inactive) | -0.33 (inactive) and 0.404 (inactive) | -0.539 and -0.626 | 1.07 (inactive) and 0.619 (inactive) | -0.208 (inactive) and -0.169 (inactive) | 1.08 and 1.26 | -0.681 and -0.373 | -0.573 and -0.412 | 0.122 and 0.657 | 1.6 and 0.379 | 0.0447 and -0.164 | -0.649 and -0.526 | -0.2 (inactive) and 0.409 (inactive) | 0.15 and 0.0486 | 0.702 and -0.254 | -0.66 (inactive) and -0.379 (inactive) |
| C[N+](C)(C)CCCCNC(=O)[C@@H]1C[C@@H]2C(=O)N[C@@H](CCCC[N+](C)(C)C)C(=O)N2[C@@H]1c1cccc(OCCO)c1 | 0.185 (inactive) and 0.394 (inactive) | -0.144 and 0.167 | 1.5 (inactive) and 1.02 (inactive) | 0.77 (inactive) and -0.108 (inactive) | -1.61 (inactive) and -1.45 (inactive) | 0.252 (inactive) and -0.0932 (inactive) | -0.519 and -0.437 | -2.1 (inactive) and -1.99 (inactive) | -2.58 (inactive) and -1.13 (inactive) | -1.28 and -0.837 | 0.901 and 1.05 | 0.462 and -0.276 | -0.517 and 0.473 | -0.531 and -0.212 | -0.719 and -0.495 | 0.0138 and 1.44 | -0.393 (inactive) and 0.547 (inactive) | 0.352 and -0.897 | -0.218 and 0.26 | -0.375 (inactive) and -0.0246 (inactive) |
| C=CCN(CCCC)C(=O)C(c1cccs1)N(C(=O)/C=C\C(=O)O)c1ccc(CCO)cc1 (stereo not given) | 0.369 (inactive) and 0.133 (inactive) | -0.279 and -0.147 | 0.855 (inactive) and 1.03 (inactive) | -0.14 (inactive) and -0.182 (inactive) | 0.517 (inactive) and 0.0377 (inactive) | 0.0866 (inactive) and 0.233 (inactive) | 0.0768 and 0.0738 | 0.377 (inactive) and 0.12 (inactive) | -0.432 (inactive) and -0.518 (inactive) | 1.18 and -0.0206 | -0.178 and 0.505 | -0.0575 and -0.458 | 0.267 and 1.02 | 1.72 and 1.52 | 0.657 and -0.192 | 0.484 and -0.279 | -0.527 (inactive) and 0.0402 (inactive) | -0.996 and 0.19 | -0.874 and -0.407 | 0.0696 (inactive) and -0.0804 (inactive) |
| CC[C@@H]1C(Sc2ccccc2)C(C(=O)O)[C@H](c2ccc(C)cc2)N1S(=O)(=O)c1ccc(C)cc1 (stereo not given in full) | -1.08 (inactive) and -0.135 (inactive) | 0.417 and -0.214 | 0.519 (inactive) and -0.178 (inactive) | 0.677 (inactive) and -0.514 (inactive) | -0.0111 (inactive) and -0.657 (inactive) | 0.683 (inactive) and -2.21 (inactive) | -0.473 and 0.388 | 0.668 (inactive) and 0.333 (inactive) | 0.464 (inactive) and 0.356 (inactive) | 2.07 and 0.173 | 0.0996 and 0.624 | -0.505 and 0.311 | 0.364 and 0.126 | 0.702 and 1.11 | -0.528 and -0.148 | -0.446 and 0.366 | 0.164 (inactive) and 0.619 (inactive) | 0.296 and -0.369 | -0.152 and -0.291 | -0.631 (inactive) and -1.02 (inactive) |
| COC(=O)[C@@]1(Cc2ccc(OC)cc2)[C@H]2c3cc(C(=O)N(C)C)n(Cc4ccc(O)c(OC)c4)c3C[C@H]2CN1C(=O)c1ccccc1 | -0.583 (inactive) and -1.09 (inactive) | 0.0913 and 0.661 | 7.35 (inactive) and 6.71 (inactive) | 0.45 (inactive) and 1.11 (inactive) | 2.07 (inactive) and 1.63 (inactive) | 0.642 (inactive) and 1.38 (inactive) | 0.217 and 0.749 | -1.99 (inactive) and 0.285 (inactive) | -6.68 (inactive) and 1.16 (inactive) | -5.69 and -0.509 | -0.352 and 0.46 | 0.865 and 0.215 | -0.0117 and 0.763 | 0.0138 and -1.26 | -0.475 and -2.77 | 2.46 and 2.03 | -0.0971 (inactive) and 0.395 (inactive) | 0.178 and -0.792 | -0.74 and -1.95 | 1.06 (inactive) and -1.21 (inactive) |
| COC(=O)C1=C(C)N(Cc2ccccc2)C2=C(C(=O)c3ccccc3)[C@H](c3ccccc3)[C@@](O)(C(=O)OC)C(=O)N2[C@@H]1c1ccccc1 | 0.809 (inactive) and 0.498 (inactive) | -0.234 and -0.168 | 1.74 (inactive) and 0.552 (inactive) | 0.852 (inactive) and 0.417 (inactive) | -0.326 (inactive) and -0.171 (inactive) | 0.442 (inactive) and 0.39 (inactive) | 0.533 and -0.266 | 1.06 (inactive) and 0.0122 (inactive) | 0.59 (inactive) and -0.238 (inactive) | 1.59 and 0.157 | 0.369 and 0.44 | -0.154 and -0.936 | 0.217 and 1.26 | -0.317 and 0.332 | -1.15 and 0.0491 | 1.33 and 2.03 | -0.393 (inactive) and -1.16 (inactive) | -0.639 and -0.349 | 0.573 and -0.514 | 1.39 (inactive) and -0.344 (inactive) |
